Reference: paper PMC7862700, “An all-to-all approach to the identification of sequence-specific readers for epigenetic DNA modifications on cytosine”

Key:
Assay in all cases: DAPPL (digital affinity profiling via proximity ligation, sequencing); 10 mM Tris-HCl pH 7.5, 50 mM NaCl, 1 mM DTT, 4% glycerol, room temperature, 30 min; GST-TFs on glutathione beads, 16-mer random dsDNA library, 0.1% formaldehyde crosslink after washing; high values mean tight binding
ELK1 = biological target: T1, ELK1 (Homo sapiens, UniProt P19419 1-428); details: protein: recombinant; tags: N-terminal GST; dsDNA, one strand shown
T1 sequence: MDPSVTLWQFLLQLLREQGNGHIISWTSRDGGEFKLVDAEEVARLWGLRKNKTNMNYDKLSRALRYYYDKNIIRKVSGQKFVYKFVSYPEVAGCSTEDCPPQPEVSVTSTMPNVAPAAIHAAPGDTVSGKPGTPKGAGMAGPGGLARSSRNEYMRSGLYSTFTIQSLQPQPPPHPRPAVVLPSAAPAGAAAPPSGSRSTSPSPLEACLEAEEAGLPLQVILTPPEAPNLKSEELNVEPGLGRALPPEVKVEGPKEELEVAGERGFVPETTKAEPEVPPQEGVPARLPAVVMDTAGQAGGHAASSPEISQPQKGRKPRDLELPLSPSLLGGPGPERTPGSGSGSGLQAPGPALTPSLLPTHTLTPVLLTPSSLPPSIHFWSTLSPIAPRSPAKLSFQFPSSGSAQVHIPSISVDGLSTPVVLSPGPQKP
In short: (§1)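 Binding signal is each hexamer's read frequency for a factor divided by its frequency in the tag-only sample. The factors were GST-fused human transcription factors from yeast, captured on glutathione beads, DNA-barcoded and pooled with that sample. Pools were incubated with 200 nmole of a random double-stranded 16-mer DNA library in Tris/NaCl/DTT/glycerol buffer at room temperature for 30 min, then washed, crosslinked with 0.1% formaldehyde, proximity-ligated with BsaI/T4 ligase (1 h, 37 °C), PCR-amplified and sequenced on an Illumina NextSeq500.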

GABPA = biological target: T2, GABPA (Homo sapiens, UniProt Q06546 1-454); details: protein: recombinant; tags: N-terminal GST; dsDNA, one strand shown
T2 sequence: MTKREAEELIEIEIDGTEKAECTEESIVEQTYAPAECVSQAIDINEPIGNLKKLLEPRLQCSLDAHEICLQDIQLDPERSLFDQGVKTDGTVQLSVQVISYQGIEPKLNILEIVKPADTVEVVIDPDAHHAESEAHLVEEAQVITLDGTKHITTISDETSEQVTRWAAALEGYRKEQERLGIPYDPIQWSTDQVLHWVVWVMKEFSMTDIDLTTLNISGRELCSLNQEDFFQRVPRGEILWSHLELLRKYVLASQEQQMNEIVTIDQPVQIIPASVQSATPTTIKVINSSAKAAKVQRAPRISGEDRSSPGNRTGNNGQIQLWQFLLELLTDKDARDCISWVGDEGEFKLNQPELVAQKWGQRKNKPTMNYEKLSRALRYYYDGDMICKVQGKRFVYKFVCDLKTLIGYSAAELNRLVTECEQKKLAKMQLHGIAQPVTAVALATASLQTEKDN
In short: as §1

ELF1 = ELF1 (Homo sapiens, UniProt P32519 1-619); details: protein: recombinant; tags: N-terminal GST; dsDNA, one strand shown
Chain of ELF1 (P32519 whole entry): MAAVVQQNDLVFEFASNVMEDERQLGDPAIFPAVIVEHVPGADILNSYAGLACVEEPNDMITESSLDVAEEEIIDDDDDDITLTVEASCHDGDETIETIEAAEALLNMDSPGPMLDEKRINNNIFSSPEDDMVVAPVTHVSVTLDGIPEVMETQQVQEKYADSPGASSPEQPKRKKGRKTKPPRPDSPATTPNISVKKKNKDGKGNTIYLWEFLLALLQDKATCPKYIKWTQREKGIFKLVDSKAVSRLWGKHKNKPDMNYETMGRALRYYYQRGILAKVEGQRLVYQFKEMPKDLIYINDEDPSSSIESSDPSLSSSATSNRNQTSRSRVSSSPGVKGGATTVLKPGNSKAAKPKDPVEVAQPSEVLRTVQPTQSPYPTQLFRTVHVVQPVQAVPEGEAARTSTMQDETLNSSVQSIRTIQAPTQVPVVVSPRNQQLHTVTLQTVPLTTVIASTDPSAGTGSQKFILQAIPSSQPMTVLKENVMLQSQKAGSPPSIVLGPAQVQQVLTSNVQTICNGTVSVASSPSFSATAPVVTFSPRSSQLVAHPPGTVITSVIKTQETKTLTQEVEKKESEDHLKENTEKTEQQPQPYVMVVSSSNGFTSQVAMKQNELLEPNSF
In short: as §1

SPI1 = SPI1 (Homo sapiens, UniProt P17947 1-270); details: protein: recombinant; tags: N-terminal GST; dsDNA, one strand shown
In short: as §1

HSF1 = HSF1 (Homo sapiens, UniProt Q00613 1-529); details: protein: recombinant; tags: N-terminal GST; chain copies: 3; dsDNA, one strand shown
Chain of HSF1 (Q00613 whole entry): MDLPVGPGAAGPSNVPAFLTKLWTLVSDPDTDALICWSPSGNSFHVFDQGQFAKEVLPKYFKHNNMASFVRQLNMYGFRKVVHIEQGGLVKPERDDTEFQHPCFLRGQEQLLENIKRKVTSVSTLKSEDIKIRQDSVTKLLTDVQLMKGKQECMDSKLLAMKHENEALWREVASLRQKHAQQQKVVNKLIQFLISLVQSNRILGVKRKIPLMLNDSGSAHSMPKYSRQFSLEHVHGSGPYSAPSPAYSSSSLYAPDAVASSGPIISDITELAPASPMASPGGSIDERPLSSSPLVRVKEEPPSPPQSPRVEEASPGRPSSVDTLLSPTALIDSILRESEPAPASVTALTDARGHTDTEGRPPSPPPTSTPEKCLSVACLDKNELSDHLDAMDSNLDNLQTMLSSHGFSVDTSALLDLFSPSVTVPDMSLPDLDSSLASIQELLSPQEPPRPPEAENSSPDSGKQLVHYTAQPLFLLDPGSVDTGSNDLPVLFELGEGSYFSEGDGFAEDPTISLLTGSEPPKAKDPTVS
In short: as §1

ELF4 = ELF4 (Homo sapiens, UniProt Q99607 1-663); details: protein: recombinant; tags: N-terminal GST; dsDNA, one strand shown
Chain of ELF4 (Q99607 whole entry): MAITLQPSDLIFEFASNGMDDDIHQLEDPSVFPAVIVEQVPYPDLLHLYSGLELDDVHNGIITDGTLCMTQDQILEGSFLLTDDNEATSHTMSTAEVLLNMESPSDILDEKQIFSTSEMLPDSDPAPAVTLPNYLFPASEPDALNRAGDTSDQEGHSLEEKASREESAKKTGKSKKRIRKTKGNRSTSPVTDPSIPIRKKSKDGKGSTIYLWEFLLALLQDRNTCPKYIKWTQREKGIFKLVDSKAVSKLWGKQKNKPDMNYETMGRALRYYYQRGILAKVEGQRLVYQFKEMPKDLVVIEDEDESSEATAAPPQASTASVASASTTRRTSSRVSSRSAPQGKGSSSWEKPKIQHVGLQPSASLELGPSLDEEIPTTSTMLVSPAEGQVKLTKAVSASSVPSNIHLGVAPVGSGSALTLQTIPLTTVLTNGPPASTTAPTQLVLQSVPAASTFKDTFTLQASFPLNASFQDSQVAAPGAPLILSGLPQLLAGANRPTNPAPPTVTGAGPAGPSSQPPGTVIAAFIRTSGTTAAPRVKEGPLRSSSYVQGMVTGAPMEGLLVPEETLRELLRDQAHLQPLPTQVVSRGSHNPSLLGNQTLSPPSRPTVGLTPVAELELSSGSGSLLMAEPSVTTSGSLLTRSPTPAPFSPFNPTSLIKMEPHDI
In short: as §1

ELK4 = biological target: T3, ELK4 (Homo sapiens, UniProt P28324-2 1-405); details: protein: recombinant; tags: N-terminal GST; dsDNA, one strand shown
T3 sequence: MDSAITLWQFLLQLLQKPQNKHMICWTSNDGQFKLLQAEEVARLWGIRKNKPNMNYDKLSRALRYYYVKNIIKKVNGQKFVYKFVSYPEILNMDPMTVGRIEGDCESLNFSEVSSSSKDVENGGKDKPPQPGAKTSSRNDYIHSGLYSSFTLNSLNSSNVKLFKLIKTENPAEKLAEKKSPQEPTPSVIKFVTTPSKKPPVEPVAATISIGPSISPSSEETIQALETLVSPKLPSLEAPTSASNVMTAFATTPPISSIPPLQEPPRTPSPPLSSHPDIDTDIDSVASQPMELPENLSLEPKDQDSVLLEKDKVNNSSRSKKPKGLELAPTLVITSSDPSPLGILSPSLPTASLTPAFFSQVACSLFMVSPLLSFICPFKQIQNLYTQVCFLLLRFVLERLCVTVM
In short: as §1

ETV2 = biological target: T4, ETV2 (Homo sapiens, UniProt O00321 1-342); details: protein: recombinant; tags: N-terminal GST; dsDNA, one strand shown
T4 sequence: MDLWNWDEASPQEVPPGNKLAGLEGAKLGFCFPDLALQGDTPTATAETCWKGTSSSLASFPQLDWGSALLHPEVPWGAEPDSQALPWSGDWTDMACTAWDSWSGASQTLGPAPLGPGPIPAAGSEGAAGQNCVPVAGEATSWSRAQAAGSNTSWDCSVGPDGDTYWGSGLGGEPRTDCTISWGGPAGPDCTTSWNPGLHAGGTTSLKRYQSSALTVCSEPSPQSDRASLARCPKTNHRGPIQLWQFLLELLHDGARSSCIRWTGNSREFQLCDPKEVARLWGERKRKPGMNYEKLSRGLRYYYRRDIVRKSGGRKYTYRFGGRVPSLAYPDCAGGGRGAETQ
In short: as §1

ELF3 = biological target: T5, ELF3 (Homo sapiens, UniProt P78545 1-371); details: protein: recombinant; tags: N-terminal GST; dsDNA, one strand shown
T5 sequence: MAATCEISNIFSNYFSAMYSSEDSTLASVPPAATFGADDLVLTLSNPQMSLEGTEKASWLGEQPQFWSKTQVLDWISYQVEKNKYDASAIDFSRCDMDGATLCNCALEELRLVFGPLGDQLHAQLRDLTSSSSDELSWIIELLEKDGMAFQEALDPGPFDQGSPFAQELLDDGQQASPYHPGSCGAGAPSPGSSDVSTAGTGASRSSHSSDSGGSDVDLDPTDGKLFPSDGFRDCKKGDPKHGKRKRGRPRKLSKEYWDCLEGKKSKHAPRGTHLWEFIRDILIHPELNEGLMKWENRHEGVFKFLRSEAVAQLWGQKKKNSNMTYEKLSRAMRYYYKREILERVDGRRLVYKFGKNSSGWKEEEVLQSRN
In short: as §1

CRX = CRX (Homo sapiens, UniProt O43186 1-299); details: protein: recombinant; tags: N-terminal GST; dsDNA, one strand shown
Chain of CRX (O43186 whole entry): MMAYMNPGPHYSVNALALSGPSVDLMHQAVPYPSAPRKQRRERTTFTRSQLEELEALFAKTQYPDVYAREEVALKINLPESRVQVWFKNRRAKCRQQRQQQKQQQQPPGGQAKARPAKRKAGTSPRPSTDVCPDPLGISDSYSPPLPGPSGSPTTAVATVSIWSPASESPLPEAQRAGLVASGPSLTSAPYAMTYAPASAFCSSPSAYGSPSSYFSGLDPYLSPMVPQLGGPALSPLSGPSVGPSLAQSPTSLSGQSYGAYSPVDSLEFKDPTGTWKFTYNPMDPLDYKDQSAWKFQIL
In short: as §1

ERF = biological target: T6, ERF (Homo sapiens, UniProt P50548 1-548); details: protein: recombinant; tags: N-terminal GST; dsDNA, one strand shown
T6 sequence: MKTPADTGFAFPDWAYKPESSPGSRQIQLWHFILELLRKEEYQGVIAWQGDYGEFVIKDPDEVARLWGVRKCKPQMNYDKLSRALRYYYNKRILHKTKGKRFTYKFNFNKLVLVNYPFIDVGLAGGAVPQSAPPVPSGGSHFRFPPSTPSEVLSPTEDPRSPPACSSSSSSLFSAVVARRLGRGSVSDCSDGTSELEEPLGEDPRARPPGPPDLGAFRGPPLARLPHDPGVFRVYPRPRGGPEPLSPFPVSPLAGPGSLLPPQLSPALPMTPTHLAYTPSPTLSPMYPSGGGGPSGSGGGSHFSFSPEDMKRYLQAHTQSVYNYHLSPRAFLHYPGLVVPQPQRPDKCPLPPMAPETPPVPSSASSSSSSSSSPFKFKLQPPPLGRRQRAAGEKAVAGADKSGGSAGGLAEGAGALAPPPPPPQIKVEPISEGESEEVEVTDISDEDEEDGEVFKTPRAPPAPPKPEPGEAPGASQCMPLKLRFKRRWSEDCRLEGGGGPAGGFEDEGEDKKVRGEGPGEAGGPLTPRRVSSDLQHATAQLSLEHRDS
In short: as §1

ETV3L = biological target: T7, ETV3L (Homo sapiens, UniProt Q6ZN32 1-361); details: protein: recombinant; tags: N-terminal GST; dsDNA, one strand shown
T7 sequence: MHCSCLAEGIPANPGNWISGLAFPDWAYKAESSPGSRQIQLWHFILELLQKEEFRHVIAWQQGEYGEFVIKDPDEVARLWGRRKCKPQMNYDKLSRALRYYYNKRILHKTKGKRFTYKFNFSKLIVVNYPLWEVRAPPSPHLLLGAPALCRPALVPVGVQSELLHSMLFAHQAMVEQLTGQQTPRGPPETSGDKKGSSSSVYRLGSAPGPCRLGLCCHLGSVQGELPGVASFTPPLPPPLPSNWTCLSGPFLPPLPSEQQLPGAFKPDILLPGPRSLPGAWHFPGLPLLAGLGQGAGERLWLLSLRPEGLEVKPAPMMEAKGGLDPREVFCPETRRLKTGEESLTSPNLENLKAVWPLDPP
In short: as §1

ETS2 = biological target: T8, ETS2 (Homo sapiens, UniProt P15036 1-469); details: protein: recombinant; tags: N-terminal GST; dsDNA, one strand shown
T8 sequence: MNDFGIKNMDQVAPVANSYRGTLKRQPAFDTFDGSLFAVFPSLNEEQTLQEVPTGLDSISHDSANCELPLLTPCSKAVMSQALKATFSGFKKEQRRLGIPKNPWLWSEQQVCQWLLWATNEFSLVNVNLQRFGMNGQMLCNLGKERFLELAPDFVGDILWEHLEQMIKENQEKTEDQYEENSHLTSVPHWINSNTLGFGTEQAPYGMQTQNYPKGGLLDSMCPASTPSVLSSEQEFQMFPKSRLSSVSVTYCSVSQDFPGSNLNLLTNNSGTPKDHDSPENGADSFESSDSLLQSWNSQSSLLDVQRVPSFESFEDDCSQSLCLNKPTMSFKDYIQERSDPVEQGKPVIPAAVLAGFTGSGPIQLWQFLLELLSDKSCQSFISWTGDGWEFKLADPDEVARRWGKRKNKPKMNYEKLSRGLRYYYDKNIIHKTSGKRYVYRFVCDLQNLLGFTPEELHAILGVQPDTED
In short: as §1

SPDEF = biological target: T9, SPDEF (Homo sapiens, UniProt O95238 1-335); details: protein: recombinant; tags: N-terminal GST; dsDNA, one strand shown
T9 sequence: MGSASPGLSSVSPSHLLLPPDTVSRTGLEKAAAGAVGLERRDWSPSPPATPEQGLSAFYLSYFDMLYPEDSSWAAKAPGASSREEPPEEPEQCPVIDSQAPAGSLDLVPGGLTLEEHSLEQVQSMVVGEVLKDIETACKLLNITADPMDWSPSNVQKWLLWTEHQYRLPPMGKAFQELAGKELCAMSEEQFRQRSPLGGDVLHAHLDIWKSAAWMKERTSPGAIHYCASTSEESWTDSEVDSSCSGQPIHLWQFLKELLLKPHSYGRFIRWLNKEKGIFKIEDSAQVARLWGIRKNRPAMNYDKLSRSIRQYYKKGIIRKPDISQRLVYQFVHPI
In short: as §1

ETV7 = biological target: T10, ETV7 (Homo sapiens, UniProt Q9Y603 1-341); details: protein: recombinant; tags: N-terminal GST; dsDNA, one strand shown
T10 sequence: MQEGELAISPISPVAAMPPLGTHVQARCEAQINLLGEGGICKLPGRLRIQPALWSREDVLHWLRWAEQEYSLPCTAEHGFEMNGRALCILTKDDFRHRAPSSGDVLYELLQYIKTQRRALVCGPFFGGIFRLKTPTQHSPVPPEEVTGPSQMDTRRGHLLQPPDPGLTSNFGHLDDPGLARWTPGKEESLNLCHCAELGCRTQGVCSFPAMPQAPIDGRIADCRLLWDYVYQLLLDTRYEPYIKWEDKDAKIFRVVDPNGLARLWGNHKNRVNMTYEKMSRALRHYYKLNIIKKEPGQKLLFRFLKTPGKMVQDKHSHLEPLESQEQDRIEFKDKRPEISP
In short: as §1

ELF5 = biological target: T11, ELF5 (Homo sapiens, UniProt Q9UKW6-2 1-255); details: protein: recombinant; tags: N-terminal GST; dsDNA, one strand shown
T11 sequence: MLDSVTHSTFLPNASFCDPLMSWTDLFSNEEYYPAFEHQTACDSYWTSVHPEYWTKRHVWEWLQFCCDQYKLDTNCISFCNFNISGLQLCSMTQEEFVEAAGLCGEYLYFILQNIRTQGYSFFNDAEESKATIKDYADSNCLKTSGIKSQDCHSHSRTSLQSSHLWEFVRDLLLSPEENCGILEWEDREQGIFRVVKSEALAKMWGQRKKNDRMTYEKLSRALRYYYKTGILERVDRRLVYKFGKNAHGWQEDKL
In short: as §1

ETV3 = biological target: T12, ETV3 (Homo sapiens, UniProt P41162-2 1-143); details: protein: recombinant; tags: N-terminal GST; dsDNA, one strand shown
T12 sequence: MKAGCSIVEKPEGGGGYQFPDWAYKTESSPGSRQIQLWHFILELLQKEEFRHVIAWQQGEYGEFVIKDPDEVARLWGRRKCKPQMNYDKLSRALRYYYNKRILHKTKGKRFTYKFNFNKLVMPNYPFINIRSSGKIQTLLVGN
In short: as §1

ETV6 = ETV6 (Homo sapiens, UniProt P41212 1-452); details: protein: recombinant; tags: N-terminal GST; dsDNA, one strand shown
Chain of ETV6 (P41212 whole entry): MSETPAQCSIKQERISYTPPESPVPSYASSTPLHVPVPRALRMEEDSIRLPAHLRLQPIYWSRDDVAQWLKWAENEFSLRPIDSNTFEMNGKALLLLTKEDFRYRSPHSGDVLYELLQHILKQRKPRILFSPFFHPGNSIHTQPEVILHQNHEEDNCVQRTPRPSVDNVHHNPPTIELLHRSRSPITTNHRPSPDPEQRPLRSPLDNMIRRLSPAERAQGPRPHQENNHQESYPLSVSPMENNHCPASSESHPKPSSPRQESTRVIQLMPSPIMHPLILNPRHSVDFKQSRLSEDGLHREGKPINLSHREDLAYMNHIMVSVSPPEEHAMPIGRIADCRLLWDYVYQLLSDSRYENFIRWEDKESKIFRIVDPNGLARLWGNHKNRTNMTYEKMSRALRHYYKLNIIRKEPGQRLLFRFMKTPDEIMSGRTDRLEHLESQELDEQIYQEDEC
In short: as §1

Sequence: AGAATA
- binding signal (ELK1): 1.04 fold enrichment (6-mer frequency, TF over GST control)
- binding signal (GABPA): 1 fold enrichment (6-mer frequency, TF over GST control)
- binding signal (ELF1): 1.01 fold enrichment (6-mer frequency, TF over GST control)
- binding signal (SPI1): 1 fold enrichment (6-mer frequency, TF over GST control)
- binding signal (HSF1): 2.32 fold enrichment (6-mer frequency, TF over GST control)
- binding signal (ELF4): 1.06 fold enrichment (6-mer frequency, TF over GST control)
- binding signal (ELK4): 1.02 fold enrichment (6-mer frequency, TF over GST control)
- binding signal (ETV2): 1.07 fold enrichment (6-mer frequency, TF over GST control)
- binding signal (ELF3): 1.04 fold enrichment (6-mer frequency, TF over GST control)
- binding signal (CRX): 1.42 fold enrichment (6-mer frequency, TF over GST control)
- binding signal (ERF): 1.03 fold enrichment (6-mer frequency, TF over GST control)
- binding signal (ETV3L): 1.04 fold enrichment (6-mer frequency, TF over GST control)
- binding signal (ETS2): 1 fold enrichment (6-mer frequency, TF over GST control)
- binding signal (SPDEF): 1.04 fold enrichment (6-mer frequency, TF over GST control)
- binding signal (ETV7): 1.08 fold enrichment (6-mer frequency, TF over GST control)
- binding signal (ELF5): 1.04 fold enrichment (6-mer frequency, TF over GST control)
- binding signal (ETV3): 1.04 fold enrichment (6-mer frequency, TF over GST control)
- binding signal (ETV6): 1.07 fold enrichment (6-mer frequency, TF over GST control)
